Among all 370,000 compounds or so, about 3,800 (1%) were called active. The entries come from a sample that favours actives as a whole. Unmarked numbers belong to inactive results. No stated cut-off is given here; in the data, active means activation above about 7.8%; inactive means the rest.
Assay: SMARCA2 (BRM) function activators, primary screen, cell-based, luminescence, high throughput (AID 652017);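 further: 0% = vehicle wells and 100% = reference activator wells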
Conditions: MG213 cells, MMTV-luciferase reporter, dexamethasone, overnight; at 9.1 µM; hits give high values
Work on O=C(NCCS(=O)(=O)NCc1ccc(Cl)cc1)c1ccccc1 yielded an activation of -0.89%. With Cc1c(C(=O)NCCCc2ccccc2)cccc1[N+](=O)[O-] the activation was 8.08% (active). Cc1cc(C(=O)NNC(=S)NC(C)c2ccccc2)cs1 (stereo not drawn) gave an activation of -0.96%. CCOc1ccc(C(=O)Nc2nccs2)cc1[N+](=O)[O-] gave an activation of 5.63%. For Cc1ccccc1C1=N/C(=C/c2cccnc2)C(=O)O1, the activation was 10.3% (active). In the case of O=C(NC1CCC1)c1ccc(C#Cc2cccc(F)c2)c[n+]1[O-], the activation is reported as -2.93%. In the case of COC(=O)c1ccc(CSc2nnc(N)s2)o1, the activation is reported as -1.46%. With CC[C@@H](CCC(=O)N(c1ccccc1)c1ccccc1)C1CC1 the activation was -5.25%. For COC(=O)[C@]12C[C@H](CC(=O)NCc3ccccc3)C(=O)N(Cc3ccccc3)C1=C[C@H](COCc1ccccc1)O[C@@H]2C, the activation was 2.84%. In the case of Cn1c(=O)n(C)c2cc(S(=O)(=O)Nc3ccc(F)cc3)ccc21, the activation is reported as -2.88%. In the case of O=C(OCC(=O)c1cccs1)C1=COCCO1, the activation is reported as 8.48% (active). CCS(=O)(=O)Nc1cc(C(=O)OC)ccc1C(=O)OC showed an activation of -0.18%. For CCCSC(=S)NC1CCS(=O)(=O)C1 (stereo not drawn), the activation was 8.13% (active). COc1cccc(CNC(=O)[C@H]2CCCN2C(=O)[C@H]2CCCN2C(=O)C2CCCCC2)c1 gave an activation of -3.87%. For CN(C)c1ccc(NC(=O)NC2CCCCN(Cc3ccc(Cl)cc3)C2=O)cc1 (stereo not drawn), the activation was -1.53%. With O=C(C1CCC1)N1CCN(S(=O)(=O)c2ccc([N+](=O)[O-])cc2)CC1 the activation was 9.83% (active). With CCOC(=O)[C@]12CCCC3=C1N(CCC3)C(=O)[C@@H](CC(=O)NCC13CC4CC(CC(C4)C1)C3)C2 the activation was -3%. Work on COCCCNC(=O)C[C@H]1C[C@@]2(C(=O)OC)C(=C[C@H](C(C)(C)C)O[C@@H]2C)N(Cc2ccc(Cl)cc2Cl)C1=O yielded an activation of -4%. CCN(CC)C(=O)CSc1nnc(-c2ccc(S(=O)(=O)NCc3ccccc3Cl)cc2)o1 gave an activation of -2.52%. For O=C(CSc1nnc(-c2ccccn2)n1-c1ccc(Cl)cc1)Nc1ccccc1-c1ccccc1, the activation was -4.51%. For COC(=O)[C@@]12CCCCC=C1N(CCc1ccc(Cl)cc1)C(=O)[C@H]2CC(=O)NCc1ccc(OC)c(OC)c1, the activation was -0.41%. CN1CCC[C@@H]1CCO[C@](C)(c1ccccc1)c1ccc(Cl)cc1 showed an activation of -5.64%. O=C(CSc1nnc(-c2ccccc2)n1Cc1ccco1)Nc1ccccc1-c1ccccc1 showed an activation of -7.03%. Compound COC(=O)C1CN(CCc2ccccc2)CCS(=O)(=O)N1Cc1cccc(Cl)c1 (stereo not drawn) has an activation of -3.45%. Work on CCS(=O)(=O)c1ccc2oc(SCC(=O)N3c4ccccc4CC3C)nc2c1 (stereo not drawn) yielded an activation of 0.08%. In the case of COc1ccc(CCN2C(=O)CC(N3CCC(C(N)=O)CC3)C2=O)cc1OC (stereo not drawn), the activation is reported as -1.41%. In the case of COc1cccc(N2CCN(CC(=O)N(C)Cc3ccc(F)cc3)CC2)c1, the activation is reported as -2.95%. For O=C(CSc1ccc(-c2cccs2)nn1)Nc1ccccc1F, the activation was -0.22%. CC(OC(=O)c1cccnc1Cl)C(=O)NC1CCCCC1 (stereo not drawn) gave an activation of -0.77%. With CCOC(=O)c1cc2cc(-c3c(C(=O)OCC)oc4cc(O)cc(O)c4c3=O)ccc2o1 the activation was -3.39%. With Cc1ccc(NC(=O)c2cnc(SCC(=O)NCC3CCCO3)n(C)c2=O)cc1 (stereo not drawn) the activation was 8.79% (active). Compound Cc1ccccc1NC(=O)C1CCN(c2ncccn2)CC1 has an activation of -1.72%. For Cc1nn(Cc2ccc(F)cc2)c(C)c1NC(=O)c1noc2c1CCc1ccccc1-2, the activation was -4.67%. Compound COc1ccc(Sc2ccc(NC(=O)c3cccc(Cl)c3)cc2C#N)cc1 has an activation of -0.62%. CC(C)C[C@H]1CNC(=O)C(=O)N1C[C@@H]1CCCN1C[C@H](Cc1ccccc1)N1C[C@H](CC(C)C)N(CC2CCCCCC2)C(=O)C1=O gave an activation of -3.56%. COC(=O)Cc1nnn2c1[C@H](C)[C@@H](OC)c1cc(Br)ccc1-2 gave an activation of -2.14%. In the case of CCCCNC(=O)C1CCC(CNS(=O)(=O)c2ccc(NC(C)=O)cc2)CC1 (stereo not drawn), the activation is reported as 12.9% (active). With Cc1noc(C)c1NC(=O)Nc1cccc2c1O[C@H](CN(C)S(=O)(=O)c1c(C)noc1C)[C@@H](C)CN([C@H](C)CO)C2=O the activation was 2.13%. With COc1ccc(-n2c(SCC(=O)NC3CCCC3)nnc2-c2ccncc2)cc1 the activation was -4.56%. For COc1ccc(N=C(C)c2sc3ccccc3c2O)cc1, the activation was 11.4% (active). In the case of CC(=O)Nc1ccc(Nc2nc3c(S(=O)(=O)c4ccc(C)c(C)c4)nnn3c3ccccc23)cc1, the activation is reported as 0.7%. Compound CSc1ccc(C=Nn2c(-c3ccc(F)cc3)n[nH]c2=S)cc1 has an activation of -5.15%. In the case of COc1cccc(-c2nc3cc(C)ccc3o2)c1, the activation is reported as 7.97% (active). CCN(CC)CCNC(=O)c1ccc(NC(=O)c2c(F)cccc2Cl)cc1 showed an activation of -0.88%. Compound O=S1(=O)c2ccc(N3CCN(Cc4ccccc4F)CC3)cc2Oc2ccccc2CN1Cc1cn(Cc2ccc(Cl)cc2)nn1 has an activation of 4.05%. For C=CCN1C(=O)[C@@H](CC(=O)NCCCCc2ccccc2)[C@]2(C(=O)OCC)CCCCC/C=C/12, the activation was -5.79%. For Nc1ccc(N=Nc2ccccc2Cl)c(N)n1, the activation was 7.92% (active). Compound CC(=O)OCCN1CCCC12CCC(c1ccccc1)CC2 (stereo not drawn) has an activation of -0.56%. Cc1ccc(NC(=O)CN2CCC3(O)CCCCC3C2c2ccc3c(c2)OCO3)c(C)c1 (stereo not drawn) gave an activation of 0.08%. In the case of Cc1ccsc1C(=O)N/N=C/c1ccc([N+](=O)[O-])cc1, the activation is reported as 11.6% (active). Work on CC(C)CNC(=O)OCc1cn(Cc2ccc(F)cc2)nn1 yielded an activation of -0.88%. With COc1ccc(CSc2nnc(SCC(=O)Nc3ccccc3C(F)(F)F)s2)cc1 the activation was -1.77%. Compound O=C(CSc1nc2sc3c(c2c(=O)n1-c1ccccc1)CCCC3)NN=Cc1ccc(OCc2ccccc2)cc1 has an activation of -2.96%. With O=C(C1CCCN1S(=O)(=O)c1ccccc1)N1CCc2ccccc2C1 (stereo not drawn) the activation was -4.12%. For O=C(Cn1ncc(N2CCCC2)c(Br)c1=O)c1ccc(Cl)cc1, the activation was 9.66% (active). Compound N[C@@H](Cc1ccccc1)C(=O)N1CCC[C@@H]1C(=O)N1CCC2CCN(S(=O)(=O)c3ccccc3)CC21 (stereo partly drawn) has an activation of -1.95%. Compound Cc1ccc(S(=O)(=O)CC(=O)Nc2c(C)n(C)n(-c3ccccc3)c2=O)cc1 has an activation of -1.75%. Work on CCOC(=O)[C@]12CCCC3=C1N(CCC3)C(=O)[C@@H](CC(=O)NCc1cccs1)C2 yielded an activation of -4.78%.
